# Most compounds without a hit are left out; they make up all but 4% or so of the library.
# KKLEB cytotox = CF airway cell cytotoxicity counter-screen. KKLEB CF airway cells viability, ATPlite luminescence, overnight; hits give low values; cells stimulated with P. aeruginosa culture filtrate. activity change (cytotoxicity), % at 5 µM. hit rate 0.36% among 360,000;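 active means corrected activity change at or below -50% at 5 µM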
# Peg3 prom inh = Peg3 promoter activity inhibition; HeLa PEG-Prom luciferase reporter, luminescence, overnight; inhibition, % at 20 µM; hit rate 1.7% among 360,000;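 active means inhibition of at least 50% at 20 µM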
# CF NFkB inh = inhibitors of cystic fibrosis induced NF-kB | inhibition, % at 5 µM | KKLEB NF-kB-GFP reporter, PAF-induced, GFP fluorescence overnight | AID 588850 | hit rate 0.86% among 360,000;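 active means at least 50% inhibition at 5 µM, scaled per plate between neutral and stimulator controls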;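 further: PAF is a Pseudomonas aeruginosa culture filtrate used as stimulus; plate controls were PAF-stimulated DMSO wells for no effect and unstimulated DMSO wells for full effect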
# TROY NFkB inh = inhibitors of TROY-dependent NF-kB signaling | Q293 LMP1-TROYcd NF-kB luciferase reporter, 4 h | inhibition, % at 10 µM | hit rate 0.98% among 360,000;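 active means compounds whose plate-normalised and pattern-corrected inhibition of the luciferase reporter signal at the single screening dose is 50% or more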
# TWEAK Fn14 block = inhibitors of TWEAK-Fn14 interaction signaling. TWEAK-stimulated Fn14 reporter cells, luciferase luminescence, 8 h. inhibition, % at 10 µM. hit rate 2% among 360,000. AID 1159606; in the data active means inhibition above about 50%
# HIF-2a block = HIF-2a inhibition | 786-0 RCC cells HIF-2a reporter, luciferase luminescence, overnight | inhibition, % at 18.8 µM | hit rate 0.72% among 360,000 | AID 624352;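 active means inhibition of the luminescence signal of 40% or more relative to plate controls, in a single-dose primary screen at 18.75 µM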
# An asterisk follows results filed as active; ! = not confirmed by another sample.
SMILES,KKLEB cytotox,Peg3 prom inh,CF NFkB inh,TROY NFkB inh,TWEAK Fn14 block,HIF-2a block
CC(C)Oc1ccc(/C=N/NC(N)=S)cc1,5.4,-157.2,-13.7,-32.2,-1.9,-177.7
O=C(NCCc1ccccc1)c1cccc(NC(=O)C2CCC2)c1,-10.9,-211.3,18.0,-58.4,-27.4,-195.7
CN(C)c1ccc(/C=C/c2ccc3ccccc3[n+]2C)cc1,-13.1,37.1,-72.7,62.8*,64.5*,-59.5
O=CN(CCNc1ccccc1)c1ccccc1,19.2,-90.4,-13.2,-32.2,-7.4,-160.3
O=C(NCc1ccncc1)C(=O)Nc1nc(C23CC4CC(CC(C4)C2)C3)cs1,-5.0,31.8,18.5,57.3*,75.6*,23.6
CCCCN1CC[C@@H]2C=CC[C@H](C(=O)OC)[C@@H]2C1=O,12.2,2.2,-22.7,2.6,-5.6,10.2
N#Cc1ccc(OCC(=O)Nc2ccc(S(=O)(=O)N3CCOCC3)cc2)cc1,-17.7,4.7,-5.4,-0.7,3.9,8.5
Cc1cc(C(C)(C)C)cc(C)c1Cn1c2[n+](c3ccc(C(F)(F)F)cc31)CCCCC2,-20.7,56.1*,22.2,39.0,35.6,22.5
CCN(CC)S(=O)(=O)c1ccc(NC(=S)NC(=O)C(C)C)cc1,-14.6,6.4,7.9,-23.9,2.5,12.2
Cc1ccc(NC(=O)/C(C#N)=C/c2cc(C)n(-c3ccc(N4CCOCC4)c([N+](=O)[O-])c3)c2C)c(C)c1,-21.7,9.1,27.5,12.6,53.6*,1.1
O=C(NC1CCCCC1)N1CCN(c2nc(-c3ccccc3)cs2)CC1,8.5,6.1,5.3,30.1,-18.6,3.5
CCOC(=O)C1=C(C)OC(=Cc2ccccc2)C1=O,2.2,-4.0,-3.6,5.1,-12.3,-4.5
CCOC(=O)c1c(-c2ccccc2)oc2ccc(OCC(O)CNCCN(C)C)cc12 (stereo not given),-13.5,100.1*,-2.8,-70.6,-81.1,9.8
CCC(C)Sc1cc(-c2nc3ccccn3c2NC2CCCCC2)ccc1OC (stereo not given),-10.2,94.8*,28.4,1.3,37.0,-80.7
CCc1ccc2[nH]c(=O)c(CN(CCCN3CCOCC3)C(=O)Nc3ccccc3)cc2c1,5.1,13.2,-8.3,61.9*,18.1,-1.4
COc1ccccc1N/C=C/c1onc(C)c1[N+](=O)[O-],14.3,0.3,-40.0,71.5*,78.3*,-70.7
CCOC(=O)CCCNC(=O)COC(=O)c1cccc(C)c1O,-1.1,10.4,-10.0,2.5,-7.8,16.4
COc1ccccc1C#Cc1ccc2c(=O)c3ccccc3n(C)c2c1,-6.9,-22.5,-5.2,-9.3,45.2,-115.3
Cc1ccc(NC(=O)Nc2ccc3c(c2)OCO3)c(Br)c1,-9.0,-109.7,4.9,-62.5,-37.7,-115.8
O=C(CSc1nnc2c(n1)[nH]c1ccccc12)N1CCCCC1,4.2,-23.4,-10.3,11.9,65.3*,13.9
COc1ccc(C)cc1NC(=O)C1CCCN1S(=O)(=O)c1ccc2c(c1)CCC(=O)N2 (stereo not given),7.0,15.0,4.5,-1.8,-7.4,3.9
CCCCn1c(N)c(N(CCOC)C(=O)c2ccc(OCc3c(C)noc3C)cc2)c(=O)[nH]c1=O,11.3,-0.4,8.1,-14.1,10.0,4.2
COc1ccc(C=CC(=O)c2c(OC)cc(OC)c(OC)c2O)cc1,-15.1,42.8,8.0,16.6,67.9*,3.5
N#CC1=C(N)C(C#N)(C#N)[C@H](c2cccnc2)[C@H]2CN(C(=O)OCc3ccccc3)CC=C12,-10.0,-2.4,14.2,-20.4,6.3,10.7
CC1Cc2ccccc2N1C(=O)c1cc2sccc2n1Cc1ccc(F)cc1 (stereo not given),-7.0,54.0*,16.9,3.5,16.9,19.7
Cc1cc([N+](=O)[O-])nn1Cc1ccc(C(=O)N/N=C/c2ccc(O)cc2O)cc1,-18.5,56.2*,23.7,14.2,-12.4,-2.3
COc1cc(OC)cc(C(=O)NNC(=O)c2ccc3ccccc3n2)c1,-12.8,-4.2,-1.6,57.1*,36.9,-15.6
Cc1ccc(S(=O)(=O)N2CCC(C(=O)N/N=C/c3cccnc3)CC2)cc1,-15.9,51.5*,11.7,2.6,-6.0,17.6
COc1cc(/C=C2\SC(=S)N(N3CCOCC3)C2=O)ccc1O,-11.0,-21.0,-31.9,54.0*,-35.0,-0.3

# Screening data: PubChem BioAssay, Sanford-Burnham Center for Chemical Genomics
